According to PubChem BioAssay (EPA / NIEHS):
Activity calls are given as the source filed them. Rule for the calls: active = hit-call score of the fitted dose curve at least 0.9, where 1 is the maximum; inactive = score below 0.9.

Assays:
Conditions in all cases: mRNA level, 48 h; actives raise or lower the signal
[1] = read-out: Alkaline Phosphatase, Placental (ALPP) gene, ALPP (gene 250); test: LTEA_HepaRG_ALPP: Life Technologies and Expression Analysis (LTEA) Assay for Alkaline Phosphatase, Placental (ALPP) gene using HepaRG (AID 2283468)
Method in brief: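 Differentiated human HepaRG cells were plated and cultured 48 h, then exposed in duplicate for 48 h in serum-free induction medium to eight half-log concentrations from 100 uM in 0.5% DMSO. ALPP mRNA was measured by TaqMan qRT-PCR, normalized to ACTB, GAPDH, POLR2A.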

[2] = read-out: Bcl-2 (BAD) gene, BAD (gene 572); test: LTEA_HepaRG_BAD: Life Technologies and Expression Analysis (LTEA) Assay for Bcl-2 (BAD) gene using HepaRG (AID 2283469)
Method in brief: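 Activity values reflect up- or down-regulation of BAD mRNA in human HepaRG hepatic cells treated 48 h in serum-free medium, with eight-point half-log dosing capped at 100 uM and 0.5% DMSO vehicle.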

[3] = read-out: Bcl-2 (BAX) gene, BAX (gene 581); test: LTEA_HepaRG_BAX: Life Technologies and Expression Analysis (LTEA) Assay for Bcl-2 (BAX) gene using HepaRG (AID 2283470)
Method in brief: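 Gene expression measured by Fluidigm qRT-PCR with three housekeeping genes for normalisation. HepaRG cells, plated 48 h beforehand, treated 48 h at up to 100 uM (8-point, half-log) in 0.5% DMSO. Bidirectional fitting versus DMSO.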

[4] = read-out: adenosine kinase (ADK) gene, ADK (gene 132); test: LTEA_HepaRG_ADK: Life Technologies and Expression Analysis (LTEA) Assay for adenosine kinase (ADK) gene using HepaRG (AID 2283471)
Method in brief: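 Read-out is ADK transcript level measured by qRT-PCR and normalised to three housekeeping genes. Cells are human HepaRG, dosed for 48 h at up to 100 uM in 0.5% DMSO. Gain or loss of signal is fitted against DMSO controls.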

[5] = read-out: Alpha-fetoprotein (AFP) gene, AFP (gene 174); test: LTEA_HepaRG_AFP: Life Technologies and Expression Analysis (LTEA) Assay for Alpha-fetoprotein (AFP) gene using HepaRG (AID 2283472)
Method in brief: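 AFP transcript measured by TaqMan qRT-PCR with three housekeeping genes for normalization, after 48 h chemical treatment of HepaRG cells (top 100 uM, half-log steps, 0.5% DMSO). Gain or loss fitted against vehicle.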

BCL2L11 (gene 10018) = test: LTEA_HepaRG_BCL2L11: Life Technologies and Expression Analysis (LTEA) Assay for Bcl-2 (BCL2L11) gene using HepaRG (AID 2283473)
Method in brief: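 Differentiated human HepaRG cells in serum-free induction medium were exposed in duplicate for 48 h to eight concentrations (top 100 uM, half-log steps, 0.5% DMSO). BCL2L11 mRNA was quantified by TaqMan qRT-PCR, normalized to ACTB/GAPDH/POLR2A, bidirectional fit versus DMSO.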

[6] = read-out: Apolipoprotein A-V (APOA5) gene, APOA5 (gene 116519); test: LTEA_HepaRG_APOA5: Life Technologies and Expression Analysis (LTEA) Assay for Apolipoprotein A-V (APOA5) gene using HepaRG (AID 2283474)
Method in brief: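 Differentiated human HepaRG cells were exposed in duplicate for 48 h to eight half-log concentrations from 100 uM in 0.5% DMSO. APOA5 mRNA was quantified by TaqMan qRT-PCR, normalized to ACTB, GAPDH and POLR2A, and fitted bidirectionally against DMSO.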

[7] = read-out: Bcl-2 (BID) gene, BID (gene 637); test: LTEA_HepaRG_BID: Life Technologies and Expression Analysis (LTEA) Assay for Bcl-2 (BID) gene using HepaRG (AID 2283476)
Method in brief: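 Duplicate 48 h treatments of HepaRG cells in serum-free induction medium spanned 100 uM downward in half-log steps, 0.5% DMSO. Transcript change quantified by qRT-PCR against three housekeeping genes, fitted up or down versus DMSO.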

Caspase-3 (Homo sapiens) = Caspase-3 (Homo sapiens) (UniProt P42574); test: LTEA_HepaRG_CASP3: Life Technologies and Expression Analysis (LTEA) Assay for cysteine-aspartic acid protease (CASP3) using HepaRG (AID 2283477)
Sequence of Caspase-3 (Homo sapiens) (P42574 whole entry, looked up): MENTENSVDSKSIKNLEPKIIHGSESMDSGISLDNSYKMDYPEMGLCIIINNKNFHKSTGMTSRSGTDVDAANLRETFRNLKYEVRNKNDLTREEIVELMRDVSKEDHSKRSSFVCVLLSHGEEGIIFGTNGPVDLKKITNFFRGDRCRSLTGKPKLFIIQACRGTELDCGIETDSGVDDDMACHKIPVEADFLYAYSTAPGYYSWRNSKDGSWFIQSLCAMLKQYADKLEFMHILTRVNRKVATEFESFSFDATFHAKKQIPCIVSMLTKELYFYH
Method in brief: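 Differentiated human HepaRG cells in serum-free induction medium were exposed 48 h to 8-point half-log concentrations from 100 uM (0.5% DMSO vehicle). CASP3 mRNA was measured by qRT-PCR, normalised to ACTB, GAPDH and POLR2A, with bidirectional fitting against DMSO.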

[8] = read-out: Apoptosis regulator Bcl-2 (Homo sapiens) (UniProt P10415); test: LTEA_HepaRG_BCL2: Life Technologies and Expression Analysis (LTEA) Assay for Bcl-2 gene using HepaRG (AID 2283475)
Method in brief: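 qRT-PCR of BCL2 transcript, normalized to three housekeeping genes (ACTB, GAPDH, POLR2A), after 48 h chemical exposure of HepaRG cells; concentrations top 100 uM with half-log dilutions, 0.5% DMSO vehicle, duplicates; changes up or down fitted relative to vehicle.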

Measured: AC50

Sequence of Apoptosis regulator Bcl-2 (Homo sapiens) (P10415 whole entry, looked up): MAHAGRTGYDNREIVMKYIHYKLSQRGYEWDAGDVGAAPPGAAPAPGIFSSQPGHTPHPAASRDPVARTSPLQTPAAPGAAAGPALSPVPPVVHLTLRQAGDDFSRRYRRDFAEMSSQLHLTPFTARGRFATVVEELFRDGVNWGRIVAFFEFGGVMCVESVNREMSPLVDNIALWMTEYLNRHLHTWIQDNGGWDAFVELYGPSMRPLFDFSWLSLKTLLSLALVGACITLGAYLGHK

NS(=O)(=O)c1cc2c(cc1Cl)NCNS2(=O)=O
not listed: [8]
inactive: all other assays above

CC(=O)OC/C=C(\C)CCC=C(C)C
inactive: all assays above

CCCCN(CCCC)CCCC
inactive: all assays above

CCOc1ccc2c(c1)C(C)=CC(C)(C)N2
active: [5] 50 µM | BCL2L11 (gene 10018) 9.92 µM
inactive: all other assays above

C[C@]12C=CC(=O)C=C1CC[C@@H]1[C@@H]2C(=O)C[C@@]2(C)[C@H]1CC[C@]2(O)C(=O)CO
inactive: all assays above

CC1(C)NC(=O)NC1=O
inactive: all assays above

O=c1c(O)c(-c2ccc(O)c(O)c2)oc2cc(O)cc(O)c12
active: [5] 79 µM
not listed: [8]
inactive: all other assays above

O=C(OCCCCCOC(=O)c1ccccc1)c1ccccc1
active: [1] 1.46 µM | [2] 1.95 µM | [3] 1.78 µM | [4] 1.57 µM | [5] 0.77 µM | BCL2L11 (gene 10018) 2.45 µM | [6] 3.02 µM | [8] 1.67 µM | [7] 2.7 µM | Caspase-3 (Homo sapiens) 0.627 µM

Nc1ccc2c(c1)C(=O)c1ccccc1C2=O
active: [3] 15 µM | [5] 22.8 µM | [6] 5.42 µM
not listed: [8]
inactive: all other assays above

CCCCCCOCCO
not listed: [8]
inactive: all other assays above

COCCOC[C@H](CC1(C(=O)NC2CCC(C(=O)O)CC2)CCCC1)C(=O)Oc1ccc2c(c1)CCC2 (stereo not given in full)
not listed: [8]
inactive: all other assays above

COC(=O)c1ccc(O)cc1
inactive: all assays above

CCCCCCCCCCCCCCCC
inactive: all assays above

Cc1ccc(C)c(O)c1C
not listed: [8]
inactive: all other assays above

Cc1ccc2ncccc2c1
inactive: all assays above

Nc1ccc(S(=O)(=O)c2ccc(N)cc2)cc1
not listed: [8]
inactive: all other assays above

NC(=O)Cn1c(=O)cc(CCN2CCN(c3nccc4sccc34)CC2)c2ccc(F)cc21
active: [1] 50 µM | [3] 29 µM | [5] 50 µM
not listed: [8]
inactive: all other assays above

COc1ccc(C)cc1N
not listed: [8]
inactive: all other assays above

COCCOCCOC
inactive: [1] | [3] | BCL2L11 (gene 10018) | [6]
active: [2] 1.39 µM | [4] 2.17 µM | [5] 0.517 µM | [7] 1.05 µM | Caspase-3 (Homo sapiens) 0.423 µM

CCCCCCC(=O)OCC
not listed: [8]
inactive: all other assays above

O=C(O)CCCCC(=O)O
not listed: [8]
inactive: all other assays above

COc1cc(-c2nc(NC(=O)c3cc4cc(C)cc(C)c4n3CC(=O)O)sc2CCC2CCCCC2)c(OC)cc1Cl
active: [4] 15.6 µM | [5] 6.7 µM | BCL2L11 (gene 10018) 60.6 µM | [7] 5.4 µM | Caspase-3 (Homo sapiens) 11 µM
inactive: [1] | [2] | [3] | [6]

CCOC(=O)C(C)(C)Oc1ccc(Cl)cc1
not listed: [8]
inactive: all other assays above

CN[C@H]1CC[C@@H](c2ccc(Cl)c(Cl)c2)c2ccc(S(N)(=O)=O)cc21
active: [1] 5.79 µM | [3] 82.6 µM | [5] 23.8 µM
not listed: [8]
inactive: all other assays above

NCC1(Cc2noc(=O)[nH]2)CCCCC1
not listed: [8]
inactive: all other assays above

C[Si]1(C)O[Si](C)(C)O[Si](C)(C)O[Si](C)(C)O1
not listed: [8]
inactive: all other assays above

CNC(=O)[C@H]1O[C@@H](n2cnc3c(NCc4cc(Cl)ccc4OCc4cc(C)no4)ncnc32)[C@H](O)[C@@H]1N
not listed: [8]
inactive: all other assays above

CCCCCCCCCCCCCO
not listed: [8]
inactive: all other assays above

O=c1[nH]cc(F)c(=O)[nH]1
active: [6] 70.9 µM
not listed: [8]
inactive: all other assays above

CCCCOC(=O)CCCCCCCCC(=O)OCCCC
not listed: [8]
inactive: all other assays above

CNCc1cc(F)ccc1Oc1ccc(Cl)c(Cl)c1
active: [1] 81.8 µM
not listed: [8]
inactive: all other assays above

COc1cc(C=O)ccc1O
not listed: [8]
inactive: all other assays above

Cc1cccc([N+](=O)[O-])c1C
not listed: [8]
inactive: all other assays above

O=C(O)Cc1ccccc1Nc1c(Cl)cccc1Cl
active: [5] 19.7 µM
not listed: [8]
inactive: all other assays above

NCCO
not listed: [8]
inactive: all other assays above

Cc1ccccc1Cl
not listed: [8]
inactive: all other assays above

CC(C)c1ccc(C(=O)N=C(N)N)cc1S(C)(=O)=O
active: [1] 0.59 µM | [2] 0.407 µM | [3] 7.39 µM | [4] 0.418 µM | [5] 0.35 µM | BCL2L11 (gene 10018) 0.397 µM | [6] 0.302 µM | [7] 0.367 µM | Caspase-3 (Homo sapiens) 0.383 µM

CC(=O)Oc1ccccc1C(=O)O
not listed: [8]
inactive: all other assays above

Nc1nc(N)c2nc(CNc3ccc(C(=O)N[C@@H](CCC(=O)O)C(=O)O)cc3)cnc2n1
active: [5] 0.11 µM
not listed: [8]
inactive: all other assays above

Oc1ccc2ccccc2c1N=Nc1ccccc1
active: [5] 27.9 µM | BCL2L11 (gene 10018) 15.1 µM
not listed: [8]
inactive: all other assays above

CCCc1cc(=O)[nH]c(=S)[nH]1
not listed: [8]
inactive: all other assays above

COc1cc(S(=O)(=O)O)c(C)cc1N=Nc1c(O)ccc2cc(S(=O)(=O)O)ccc12
not listed: [6]
inactive: all other assays above

CC(C)(C)c1cc(O)c(C(C)(C)C)cc1O
active: [1] 90.8 µM | [4] 76.7 µM | [5] 77.7 µM | [7] 84.3 µM | Caspase-3 (Homo sapiens) 79.4 µM
inactive: [2] | [3] | BCL2L11 (gene 10018) | [6]

Cc1cccc(Nc2cc(Cl)nc(SCC(=O)O)n2)c1C
active: [7] 0.276 µM
not listed: [8]
inactive: all other assays above
